The AC50 is the midpoint of the concentration-response curve, whichever way the signal moves.

Inconclusive results are not listed. Active and inactive are the calls of the source. Rule for the calls, unless noted: active = hit-call score of the fitted dose curve at least 0.9, where 1 is the maximum; inconclusive = response in the unintended direction; inactive = score below 0.9.

Data on 11 compounds can be found in PubChem BioAssay (EPA / NIEHS).

Assay [1] has as its target T1, Thyroid hormone receptor alpha (Rattus norvegicus) + Thyroid hormone receptor beta (Rattus norvegicus) (UniProt P18113+P63059). Nature of the assay: TOX21_TR_LUC_GH3_Agonist_Followup: Tox21 GH3 Thyroid Hormone Receptor Agonism Luciferase Follow-Up Assay (AID 2283939). Summed up: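 Agonist-mode confirmatory run: 15 concentrations (5 nM to 92 uM final) on GH3 rat pituitary cells, 24 h at 37C/5% CO2, T3 as positive control. Luminescence read with ONE-Glo after 30 min.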

Assay [2] deals with THRA (gene 7067) (UniProt P10827). Nature of the assay: TOX21_TRA_COA_Agonist_Followup_ratio: Tox21 Thyroid Hormone Receptor alpha Agonism through Coactivator Recruitment Follow-Up Assay, Ratio (AID 2283948; active = hit-call score of the fitted dose curve at least 0.9, where 1 is the maximum; inactive = score below 0.9). The method in brief: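 GST-TRa LBD 2.5 nM + 0.10% BSA + cpd; add fluorescein-SRC-2 200 nM, Tb-anti-GST 2 nM. TR-FRET ex 340, em 520/495 ratio. Norm: DMSO 0%, T3 100%; gain-of-signal fit.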

The target in assay [3] is THRB (gene 7068) (UniProt P10828). Nature of the assay: TOX21_TRB_BLA_Agonist_Followup_ratio: Tox21 Thyroid Hormone Receptor beta Agonism Beta-lactamase (BLA) Follow-Up Assay, Ratio (AID 2283954). The method in brief:
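Agonist mode: compounds (11-point, triplicate) incubated 18 h with HEK293T cells carrying GAL4-DBD/human TRβ-LBD and UAS-β-lactamase. Blue/green (460/530 nm) FRET ratio read after 2 h CCF4-AM loading; CellTiter-Glo viability run in the same plates.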

The nature of assay [4]: TOX21_TRB_BLA_Agonist_Followup_viability: Viability Assessment in the Tox21 Thyroid Hormone Receptor beta Agonism Beta-lactamase (BLA) Follow-Up Assay (AID 2283956). The method in brief: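 Viability was read as CellTiter-Glo luminescence in the same wells as the TRb-bla agonist read-out. HEK293T GAL4-TRb LBD cells were treated for 18 h (37C, 5% CO2) at 11 concentrations in triplicate. Fits were bidirectional versus DMSO baseline.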

Assay [5] concerns the target THRB (gene 7068) (UniProt P10828). The assay can be described thus: TOX21_TRB_COA_Agonist_Followup_ratio: Tox21 Thyroid Hormone Receptor beta Agonism through Coactivator Recruitment Follow-Up Assay, Ratio (AID 2283963; active = hit-call score of the fitted dose curve at least 0.9, where 1 is the maximum; inactive = score below 0.9). The method in brief: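 Cell-free TR-FRET coactivator recruitment: GST-tagged TRβ LBD (5.0 nM) with 0.10% BSA incubated with compound, then fluorescein-SRC-2 peptide (200 nM) and Tb-anti-GST antibody (2 nM) added. 520:495 nm ratio normalized to DMSO (0%) and T3 (100%).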

Assay [6] has as its target Retinoic acid receptor RXR-alpha (Homo sapiens) (UniProt P19793). The assay can be described thus: TOX21_TR_RXR_BLA_Agonist_Followup_ratio: Tox21 Thyroid Hormone Receptor beta Retinoid X Receptor alpha (RXRa) Agonism Beta-lactamase (BLA) Follow-Up Assay, Ratio (AID 2283968). The method in brief: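 Agonism is scored as an increase in the 460:530 nm beta-lactamase substrate ratio over DMSO in RXRa-UAS-bla HEK293T cells exposed for 16 h to 11 compound concentrations.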

Assay [7] in a line: TOX21_TR_RXR_BLA_Agonist_Followup_viability: Viability Assessment in the Tox21 Thyroid Hormone Receptor beta Retinoid X Receptor alpha (RXRa) Agonism Beta-lactamase (BLA) Follow-Up Assay (AID 2283970). The method in brief:
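Luminescent ATP read (CellTiter-Glo) after 16h exposure of RXRa-UAS-bla HEK293T cells at 37C/5% CO2. Activity normalized to DMSO; signal loss scored as reduced viability.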

A short description of assay [8]: TOX21_PR_BLA_Followup_Agonist_viability: Viability Assessment in the Tox21 HEK293 Progesterone Receptor (PR) Agonism Beta-lactamase Follow-Up Assay (AID 2283935).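 Note: signal loss means lower viability so actives are cytotoxic.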 Summed up:
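Viability is read as CellTiter-Glo luminescence, where loss of signal indicates cytotoxicity. The cells are PR-UAS-bla HEK293T given compounds for 16 hr at 37C and 5% CO2, in the same wells used for the bla readout.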

Assay [9] concerns the target PGR (gene 5241) (UniProt P06401). Nature of the assay: TOX21_PR_LUC_Followup_Antagonist: Tox21 HEK293 Progesterone Receptor (PR) Antagonism Luciferase Follow-Up Assay (AID 2283938).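 Note: curve fitted upward as signal gain over DMSO baseline despite antagonist label.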 The method in brief:
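Luminescence from ONE-Glo reagent, measured after 30 min at room temperature, served as readout. Cells (HEK293 carrying PR-A-luc) had been treated 16 h at 37C with DMSO-dissolved compounds. Activity was fitted against DMSO controls.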

The nature of assay [10]: TOX21_PR_LUC_Followup_Antagonist_viability: Viability Assessment in the Tox21 HEK293 Progesterone Receptor (PR) Antagonism Luciferase Follow-Up Assay (AID 2283940). Summed up:
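Loss of CellTiter-Glo ATP signal indicates cytotoxicity in HEK293-PR-A-luc cells grown in 10% charcoal-stripped FBS medium, seeded 3,000 per well and incubated 16 h with compound at 37C.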

A short description of assay [11]: TOX21_PR_LUC_Followup_Agonist_viability: Viability Assessment in the Tox21 HEK293 Progesterone Receptor (PR) Agonism Luciferase Follow-Up Assay (AID 2283941).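 Note: loss of signal means cytotoxicity so actives lower viability.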 Summed up:
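Seeding: HEK293-PR-A-luc, 3,000 cells/well, 5 h at 37C. Treatment: compound in DMSO, 16 h, 37C. Read: CellTiter-Glo ATP luminescence, signal loss taken as lower viability.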

A short description of assay [12]: TOX21_PR_BLA_Followup_Antagonist_viability: Viability Assessment in the Tox21 HEK293 Progesterone Receptor (PR) Antagonism Beta-lactamase Follow-Up Assay (AID 2283936).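 Note: cells exposed to compound with R5020 agonist for 16 h; hits lower the luminescence signal meaning cytotoxicity.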 Summed up: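 PR-UAS-bla HEK293T cells in medium with 2% charcoal-stripped FBS were treated with compounds plus R5020 for 16 hr at 37C. After the beta-lactamase read, CellTiter-Glo was added to the same wells and luminescence read after 30 min at room temperature.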

Assay [13] deals with T1, Thyroid hormone receptor alpha (Rattus norvegicus) + Thyroid hormone receptor beta (Rattus norvegicus). Nature of the assay: TOX21_TR_LUC_GH3_Antagonist_Followup: Tox21 GH3 Thyroid Hormone Receptor Antagonism Luciferase Follow-Up Assay (AID 2283942). Summed up: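 In a GH3 luciferase reporter line, test chemicals spanning 92 uM to 5nM final are co-incubated 24 h with 1.0 nM T3. Activity is expressed as relative luminescence units and analysed relative to DMSO.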

For assay [14], the target named is THRA (gene 7067) (UniProt P10827). The assay can be described thus: TOX21_TRA_COA_Antagonist_Followup_ratio: Tox21 Thyroid Hormone Receptor alpha Antagonism through Coactivator Recruitment Follow-Up Assay, Ratio (AID 2283953). The method in brief: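 We measured antagonism of T3-type coactivator recruitment using a TR-FRET ratio (emission 520 and 495 nm) between a Tb-labelled anti-GST antibody on TRα LBD (2.5 nM) and SRC-2 peptide (200 nM). Activity was scaled between DMSO and T3 wells.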

The nature of assay [15]: TOX21_TRB_BLA_Antagonist_Followup_viability: Viability Assessment in the Tox21 Thyroid Hormone Receptor beta Antagonism Beta-lactamase (BLA) Follow-Up Assay (AID 2283961). The method in brief: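 Viability read as CellTiter-Glo ATP luminescence (loss of signal = cytotoxicity) in the same plates as the TRβ-bla readout. TRβ-LBD/GAL4 UAS-bla HEK293T cells were exposed to compounds, 11 concentrations in triplicate, for 18 h at 37C/5% CO2.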

The target of assay [16] is THRB (gene 7068) (UniProt P10828). Nature of the assay: TOX21_TRB_COA_Antagonist_Followup_ratio: Tox21 Thyroid Hormone Receptor beta Antagonism through Coactivator Recruitment Follow-Up Assay, Ratio (AID 2283967). Summed up:
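Coactivator (SRC-2) recruitment to purified GST-TRβ ligand-binding domain is monitored by terbium-to-fluorescein energy transfer, emission ratio 520:495 nm. DMSO wells define 0% and T3 wells 100% activity.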

The target in assay [17] is Retinoic acid receptor RXR-alpha (Homo sapiens) (UniProt P19793). Nature of the assay: TOX21_TR_RXR_BLA_Antagonist_Followup_ratio: Tox21 Thyroid Hormone Receptor beta Retinoid X Receptor alpha (RXRa) Antagonism Beta-lactamase (BLA) Follow-Up Assay, Ratio (AID 2283972). The method in brief: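 Beta-lactamase reporter readout as cleaved/uncleaved substrate ratio (460:530 nm) after 2 h substrate loading at room temperature. GAL4-RXRa bla HEK293T cells were exposed 16 h at 37C to 11-point compound series; loss of signal scored against DMSO baseline.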

In assay [18] the target is PGR (gene 5241) (UniProt P06401). The assay can be described thus: TOX21_PR_LUC_Followup_Agonist: Tox21 HEK293 Progesterone Receptor (PR) Agonism Luciferase Follow-Up Assay (AID 2283937; active = hit-call score of the fitted dose curve at least 0.9, where 1 is the maximum; inactive = score below 0.9). The method in brief: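 In HEK293 cells stably expressing PR-A with a luciferase reporter, compounds were incubated 16 h at 37C, and induced luminescence was quantified with ONE-Glo, multiplexed with cell viability.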

The target of assay [19] is THRB (gene 7068) (UniProt P10828). The assay can be described thus: TOX21_TRB_BLA_Antagonist_Followup_ratio: Tox21 Thyroid Hormone Receptor beta Antagonism Beta-lactamase (BLA) Follow-Up Assay, Ratio (AID 2283958). The method in brief:
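Using charcoal-stripped 2% FBS medium, human TRβ-LBD/GAL4 reporter HEK293T cells received test compounds for 18 h. The endpoint is the cleaved-to-uncleaved substrate ratio (460/530 nm).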

Assay [20] in a line: CCTE_Harrill_HTTr_Viability_DMEM_6hr: (Pilot) CCTE's 6-hour Cell Viability Assessment for the High-Throughput Transcriptomics (HTTr) Platform, in MCF-7 cells cultured in DMEM + 10% fetal bovine serum, Harrill Lab (AID 2283973; active = hit-call score of the fitted dose curve at least 0.9, where 1 is the maximum; inactive = score below 0.9). The method in brief:
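Propidium iodide uptake imaged by high-content analysis after six hours of chemical treatment in an eight-concentration series. Cells: MCF-7 grown in DMEM with 10% fetal bovine serum; DMSO as baseline.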

Sequence of Retinoic acid receptor RXR-alpha (Homo sapiens) (P19793 whole entry, looked up, the tested form may be a part): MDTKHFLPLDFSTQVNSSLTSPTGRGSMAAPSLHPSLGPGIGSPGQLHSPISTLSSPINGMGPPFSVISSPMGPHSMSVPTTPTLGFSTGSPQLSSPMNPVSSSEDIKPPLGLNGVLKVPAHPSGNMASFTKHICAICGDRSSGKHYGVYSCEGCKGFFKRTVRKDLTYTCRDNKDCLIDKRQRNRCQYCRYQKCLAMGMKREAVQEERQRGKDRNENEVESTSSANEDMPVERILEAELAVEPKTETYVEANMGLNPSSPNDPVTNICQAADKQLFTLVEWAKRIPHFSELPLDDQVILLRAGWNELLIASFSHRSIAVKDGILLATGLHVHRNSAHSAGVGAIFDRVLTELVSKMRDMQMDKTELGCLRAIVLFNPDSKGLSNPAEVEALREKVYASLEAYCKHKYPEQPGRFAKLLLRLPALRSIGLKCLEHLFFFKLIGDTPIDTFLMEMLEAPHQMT
Sequence of THRA (gene 7067) (P10827 whole entry, looked up, the tested form may be a part): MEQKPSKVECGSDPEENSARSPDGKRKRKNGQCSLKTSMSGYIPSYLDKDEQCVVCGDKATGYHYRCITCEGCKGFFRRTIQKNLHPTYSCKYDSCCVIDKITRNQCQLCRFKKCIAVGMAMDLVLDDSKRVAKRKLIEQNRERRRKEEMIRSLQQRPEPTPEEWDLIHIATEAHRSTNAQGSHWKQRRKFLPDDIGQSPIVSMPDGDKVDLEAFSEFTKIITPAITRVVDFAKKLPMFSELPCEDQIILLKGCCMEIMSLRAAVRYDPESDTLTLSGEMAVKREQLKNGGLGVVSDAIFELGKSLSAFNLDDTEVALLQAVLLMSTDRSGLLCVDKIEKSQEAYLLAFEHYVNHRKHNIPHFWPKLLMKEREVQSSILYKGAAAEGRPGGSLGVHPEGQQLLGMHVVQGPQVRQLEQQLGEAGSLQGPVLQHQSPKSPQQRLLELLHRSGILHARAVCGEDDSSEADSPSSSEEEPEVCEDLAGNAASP
Sequence of THRB (gene 7068) (P10828 whole entry, looked up, the tested form may be a part): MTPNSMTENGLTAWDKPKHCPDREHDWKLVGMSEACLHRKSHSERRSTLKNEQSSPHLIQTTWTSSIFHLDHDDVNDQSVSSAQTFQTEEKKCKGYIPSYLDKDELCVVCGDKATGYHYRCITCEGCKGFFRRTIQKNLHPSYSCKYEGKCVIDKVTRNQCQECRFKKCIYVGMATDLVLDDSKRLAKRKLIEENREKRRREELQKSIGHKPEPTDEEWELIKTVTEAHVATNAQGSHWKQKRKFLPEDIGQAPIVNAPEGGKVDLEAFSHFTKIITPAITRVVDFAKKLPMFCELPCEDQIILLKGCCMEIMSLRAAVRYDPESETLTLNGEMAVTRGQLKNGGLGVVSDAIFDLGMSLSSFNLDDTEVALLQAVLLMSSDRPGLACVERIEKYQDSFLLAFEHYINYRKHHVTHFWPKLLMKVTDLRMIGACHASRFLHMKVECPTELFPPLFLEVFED
Sequence of PGR (gene 5241) (P06401 whole entry, looked up): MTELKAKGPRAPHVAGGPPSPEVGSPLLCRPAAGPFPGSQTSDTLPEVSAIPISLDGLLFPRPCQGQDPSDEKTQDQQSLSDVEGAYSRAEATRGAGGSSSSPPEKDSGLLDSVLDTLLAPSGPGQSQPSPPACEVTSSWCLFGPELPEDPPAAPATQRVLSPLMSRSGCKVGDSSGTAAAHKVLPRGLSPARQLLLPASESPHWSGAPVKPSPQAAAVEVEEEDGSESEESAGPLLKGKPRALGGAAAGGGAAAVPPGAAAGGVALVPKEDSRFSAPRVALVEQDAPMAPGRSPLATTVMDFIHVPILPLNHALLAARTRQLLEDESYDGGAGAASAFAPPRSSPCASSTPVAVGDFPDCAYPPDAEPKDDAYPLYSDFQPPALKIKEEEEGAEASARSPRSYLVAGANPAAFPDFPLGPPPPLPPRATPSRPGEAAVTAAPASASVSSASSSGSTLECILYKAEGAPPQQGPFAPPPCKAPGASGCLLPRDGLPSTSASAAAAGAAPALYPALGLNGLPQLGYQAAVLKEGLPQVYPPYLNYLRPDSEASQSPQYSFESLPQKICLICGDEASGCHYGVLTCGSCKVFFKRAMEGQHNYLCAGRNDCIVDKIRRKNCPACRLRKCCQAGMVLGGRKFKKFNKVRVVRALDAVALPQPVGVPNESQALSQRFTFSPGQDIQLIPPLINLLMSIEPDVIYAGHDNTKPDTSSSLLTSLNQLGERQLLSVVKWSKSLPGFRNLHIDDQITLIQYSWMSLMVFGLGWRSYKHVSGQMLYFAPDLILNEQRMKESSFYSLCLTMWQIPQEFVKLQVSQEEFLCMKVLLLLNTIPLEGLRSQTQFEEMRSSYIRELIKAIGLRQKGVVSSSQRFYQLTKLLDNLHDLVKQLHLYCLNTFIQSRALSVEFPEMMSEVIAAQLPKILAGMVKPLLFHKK
T1 sequence (P63059 whole entry, looked up): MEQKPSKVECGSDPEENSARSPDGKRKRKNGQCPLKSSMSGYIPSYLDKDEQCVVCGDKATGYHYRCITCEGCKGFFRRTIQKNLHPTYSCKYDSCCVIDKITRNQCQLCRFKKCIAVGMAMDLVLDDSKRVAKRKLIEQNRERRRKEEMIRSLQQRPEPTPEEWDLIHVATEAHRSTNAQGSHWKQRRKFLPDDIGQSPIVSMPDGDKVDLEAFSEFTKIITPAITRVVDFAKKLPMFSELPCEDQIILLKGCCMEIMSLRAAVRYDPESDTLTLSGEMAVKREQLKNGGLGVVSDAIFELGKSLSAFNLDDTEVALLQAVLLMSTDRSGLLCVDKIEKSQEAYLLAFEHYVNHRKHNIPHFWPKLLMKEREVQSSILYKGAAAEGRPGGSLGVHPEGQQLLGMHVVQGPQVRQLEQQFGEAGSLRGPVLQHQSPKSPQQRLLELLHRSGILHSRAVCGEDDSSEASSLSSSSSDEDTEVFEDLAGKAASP
T1 sequence (P18113 whole entry, looked up): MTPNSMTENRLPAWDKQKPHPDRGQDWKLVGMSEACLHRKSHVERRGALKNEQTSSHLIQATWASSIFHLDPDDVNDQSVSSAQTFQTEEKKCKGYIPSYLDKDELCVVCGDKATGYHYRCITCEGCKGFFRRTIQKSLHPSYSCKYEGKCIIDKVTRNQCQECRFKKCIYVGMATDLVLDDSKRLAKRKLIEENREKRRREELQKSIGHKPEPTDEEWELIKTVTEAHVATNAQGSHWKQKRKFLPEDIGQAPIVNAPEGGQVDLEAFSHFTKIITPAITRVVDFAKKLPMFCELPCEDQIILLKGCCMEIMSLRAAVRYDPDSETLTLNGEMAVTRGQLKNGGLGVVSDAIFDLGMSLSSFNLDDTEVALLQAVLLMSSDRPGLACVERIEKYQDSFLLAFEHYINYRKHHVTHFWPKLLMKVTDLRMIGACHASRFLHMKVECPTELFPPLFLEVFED

With `Cc1ccc(N)cc1`, the outcome (in [1]; with THRA (gene 7067) [2]; with THRB (gene 7068) [3]; in assay [4]; with THRB (gene 7068) [5]; in [6]) was inactive. Further, in assay [7], the compound was called inactive.
For `O=[N+]([O-])c1ccc(Oc2ccc(Cl)cc2Cl)cc1`, the result (in assay [8]; with PGR (gene 5241) [9]; in [10]; in assay [11]) was inactive.
For the compound `CCCCOC(=O)c1ccccc1C(=O)OCc1ccccc1`, the compound was called inactive (in [8]; in assay [12]; with PGR (gene 5241) [9]; in [10]; in [11]).
In the case of `Clc1ccc(C(c2ccc(Cl)cc2)C(Cl)Cl)cc1`, the result in assay [8] and in assay [12] was inactive. In the assay with PGR (gene 5241) [9], the AC50 was 33.8 µM (active).
For the compound `ClC1=C(Cl)[C@]2(Cl)[C@H]3[C@H]([C@@H]4C=C[C@H]3C4)[C@@]1(Cl)C2(Cl)Cl`, the AC50 in assay [8] was 62.6 µM (active); with PGR (gene 5241) [9], 46.1 µM (active). The compound was called inactive in [12].
For `COC(=O)Nc1nc2ccccc2[nH]1`, the result (in [13]; with THRA (gene 7067) [14]; in assay [15]; with THRB (gene 7068) [16]; in assay [17]) was inactive.
Regarding `Clc1ccc(C(c2ccc(Cl)cc2)C(Cl)(Cl)Cl)cc1`, the results for the AC50 (in assay [8]; with PGR (gene 5241) [9]) were 84.9 µM (active) and 32.5 µM (active), respectively. Besides, the compound was classed as inactive in [12], in assay [10] and in assay [11].
For the compound `C[C@]12C=CC3=C4CCC(=O)C=C4CC[C@H]3[C@@H]1CC[C@@H]2O`, the outcome (in [8]; in assay [12]; in the assay with PGR (gene 5241) [9]; in [10]; in assay [11]) was inactive. In the assay with PGR (gene 5241) [18], the AC50 is 0.00268 µM (active).
In the case of `Clc1ccc(Cl)c(Cl)c1`, the result (in the assay with THRA (gene 7067) [2]; with THRB (gene 7068) [3]; in [4]; with THRB (gene 7068) [5]; in assay [6]; in assay [7]) was inactive.
As for `CN(C)c1ccc(C(=O)c2ccc(N(C)C)cc2)cc1`, the result (in [13]; in [15]; with THRB (gene 7068) [16]; in assay [17]) was inactive. The AC50 in the assay with THRB (gene 7068) [19] was 2.66 µM (active).
`CS(=O)(=O)NC(=O)c1cc(Oc2ccc(C(F)(F)F)cc2Cl)ccc1[N+](=O)[O-]`: the outcome in [20] was inactive.
